Laboratory results from PubChem BioAssay (NCATS).
Results filed as inconclusive are left out. A number with no mark means an inactive call. Calls of active or inactive are those of the source. The call rests on the fitted dose curve; in most records, active means well fitted inhibition curve with a large enough effect; inconclusive means small, poorly fitted or top-dose-only effect; inactive means flat fitted curve, though single readings scatter.

molecular target: Calcium and integrin-binding protein 1 (Homo sapiens) (UniProt Q99828); assay: Primary qHTS for Identification of Calcium Integrin Binding Protein 1 (CIB1) Competitor (AID 1508620); conditions: CIB1-GST / FITC-alphaIIb peptide fluorescence polarization; series mostly up to 114 µM; activity change, negative = inhibition: at the top concentration;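 further: GST tagged CIB1 binding a fluorescein labelled alphaIIb integrin peptide tracer; top concentration of the series differs between compounds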
Sequence (Q99828 whole entry, looked up): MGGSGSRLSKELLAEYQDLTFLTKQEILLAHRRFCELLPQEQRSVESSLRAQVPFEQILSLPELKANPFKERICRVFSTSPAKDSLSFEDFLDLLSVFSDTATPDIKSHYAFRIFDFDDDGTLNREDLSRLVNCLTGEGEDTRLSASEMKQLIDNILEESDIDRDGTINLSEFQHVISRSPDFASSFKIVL
Outline: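 CIB1-GST (1 uM final) and compound incubated 15 min at room temperature before adding FITC-alphaIIb peptide tracer (100 nM final). Competition for binding read by fluorescence polarization (ex 480, em 540) after another 15 min at room temperature.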
On the % scale 0 is the no-effect control and ±100 the full control effect.

Structure (SMILES) | activity change, negative = inhibition [%] | Potency
O=C1Nc2ccc(Cl)cc2/C1=C\c1cc(Cl)c(O)c(Cl)c1 | 33.1 | –
Cc1cc(C)nc(Nc2nnc(N3CCN(c4cccc(C(F)(F)F)c4)CC3)s2)c1 | -0.547 | –
Fc1ccc(-c2noc(CCCCSc3nnc(-c4cccc5ccccc45)o3)n2)cc1 | – | inactive
O=C(/C=C/c1ccc(C(F)(F)F)cc1)Nc1cccc([S+](=O)([O-])Nc2ccccc2F)c1 | -4.32 | –
O=C(O)c1cccnc1SC1=NS(=O)(=O)c2ccccc21 | -2.75 | –
Cc1ccc(NS(=O)(=O)c2ccc3c(c2)CCC(=O)N3)cc1Cl | 1.95 | –
O=C1CCc2cc(S(=O)(=O)Nc3ccc4ncccc4c3)ccc2N1 | 3.16 | –
O=S(=O)(c1ccc2c(c1)OCCO2)C1CCN(S(=O)(=O)c2c(F)cccc2F)CC1 | -1.55 | –
O=C(Nc1ccc(-c2nc3ccccc3[nH]2)cc1)c1ccc(Cl)c(Cl)c1 | 26.5 | –
Cc1cc2c(s1)c1cnn(Cc3ccc(F)cc3F)c(=O)c1n2C | 2.47 | –
Cc1cc(C)nc(NC(=S)N2CCN(c3cccc4ccccc34)CC2)c1 | -8.69 | –
O=c1c2ccccc2nc2sc(Nc3ccc4c(c3)OCO4)nn12 | -13.8 | –
FC(F)(F)c1cccc(N2CCN(C(=S)Nc3cccnc3)CC2)c1 | 0.253 | –
Cc1nc(-c2ccc([S+](=O)([O-])N3CCN([S+](=O)([O-])c4c(F)cccc4F)CC3)s2)cs1 | -4.39 | –
O=S(=O)(Nc1nccs1)c1ccc(NCc2cccc(Cl)c2Cl)cc1 | 1.83 | –
Cn1c2cc(Br)sc2c2cnn(Cc3ccc(F)cc3F)c(=O)c21 | 5.2 | –
Cc1cccc(CNc2ccnc(-c3cc(C(F)(F)F)cc(C(F)(F)F)c3)n2)c1 | 3.85 | –
O=C(O)c1ccc(O)c2ncc(NC3CCNCC3)cc12 | -4.19 | –
O=C1CCc2cc(S(=O)(=O)Nc3ccc(Cl)c(Cl)c3)c(F)cc2N1 | – | inactive
O=C(NC1CCCc2c1cnn2-c1ccc(F)cc1F)c1ccc(C2(C(F)(F)F)N=N2)cc1 (centres undefined) | -0.869 | –

Structure (SMILES) | activity change, negative = inhibition [%] | Potency
Cc1cc2c(s1)c1cnn(Cc3ccc(C(F)(F)F)cc3)c(=O)c1n2C | 1.04 | –
CC(=O)c1ccc(N2CCN(C(=O)c3ccc4c(c3)CCC(=O)N4)CC2)cc1 | -3.27 | –
Cc1ccc(OCCn2c(CCNC(=O)c3cc([N+](=O)[O-])ccc3[N+](=O)[O-])nc3ccccc32)cc1 | 3.6 | –
Nc1cccc([S+](=O)([O-])N2CCCN([S+](=O)([O-])c3cccc(N)c3)CC2)c1 | -17.1 | –
Fc1ccc(-c2ccc(CNc3nc(-c4ccccc4C(F)(F)F)nc4ccccc34)cc2)cc1C(F)(F)F | -8.26 | –
O=[S+]([O-])(Nc1ccc(-c2ccccc2)cc1)c1ccc(NCc2ccc(Cl)cc2O)cc1 | -0.284 | –
CS(=O)(=O)/C=C/c1nc(Nc2cc(F)cc(F)c2)c2ncn(CC(F)F)c2n1 | 9.77 | –
O=C(CN1C(=O)N/C(=C\c2cccn2-c2cccc(C(=O)O)c2)C1=O)Nc1ccc(Cl)cc1 | -2.55 | –
COc1ccc(C2Nc3ccccc3C(=O)N2Cc2ccccc2)cc1Oc1ccc(NC(C)=O)cc1 (centres undefined) | 6.85 | –
O=C1c2ccccc2C(=O)N1c1ccc(Cl)cc1 | 7.5 | –
CC(=O)Nc1sc2c(c1-c1ccc(Cl)cc1)CCNC2 | 5.04 | –
Cc1ccc(OCCn2c(CCNC(=O)c3ccc([N+](=O)[O-])cc3)nc3ccccc32)cc1 | 1.16 | –
O=C(CSc1nc2ccccc2[nH]1)N1CCOCC1 | -2.62 | –
O=S(=O)(Nc1cccc2ccccc12)c1ccc(NCc2ccc(Br)cc2O)cc1 | 2.24 | –
COc1ccc(C2Nc3ccccc3C(=O)N2CCO)cc1COc1c(C)cc(NC(C)=O)cc1C (centres undefined) | 0.838 | –
C[C@H](NC(c1ccc(F)cc1)c1ccc2cccnc2c1O)c1ccccc1 (some centres undefined) | -2.06 | –
N=c1c2c(ncn1-c1ccccc1)Oc1ccc3ccccc3c1C2c1ccc2c(c1)CCO2 (centres undefined) | 65.5 | –
COc1cc(OC)cc(C2=Nn3c(nnc3-c3ccccc3O)SC2)c1 | -5.14 | –
O=S1(=O)N=C(Sc2cccc3cccnc23)c2ccccc21 | -17 | –
